Screening results deposited in PubChem by several laboratories.
KCC2 mod = modulators of human KCC2 chloride dependent transport. B-score of Tl+ flux slope (higher = more flux/activation; lower = inhibition) at 10 µM. 190,000 compounds, 2.2% hits. KCC2 cells, thallium flux FluoZin-2 fluorescence. AID 1456;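 active = thallium flux slope and its plate-corrected score both differing from the plate sample mean at a set confidence after two filtering rounds, in either direction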;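 note: slope of fluorescence scaled to starting intensity during 10 to 20 s after thallium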
Target sequence (Q9H2X9 whole entry, looked up): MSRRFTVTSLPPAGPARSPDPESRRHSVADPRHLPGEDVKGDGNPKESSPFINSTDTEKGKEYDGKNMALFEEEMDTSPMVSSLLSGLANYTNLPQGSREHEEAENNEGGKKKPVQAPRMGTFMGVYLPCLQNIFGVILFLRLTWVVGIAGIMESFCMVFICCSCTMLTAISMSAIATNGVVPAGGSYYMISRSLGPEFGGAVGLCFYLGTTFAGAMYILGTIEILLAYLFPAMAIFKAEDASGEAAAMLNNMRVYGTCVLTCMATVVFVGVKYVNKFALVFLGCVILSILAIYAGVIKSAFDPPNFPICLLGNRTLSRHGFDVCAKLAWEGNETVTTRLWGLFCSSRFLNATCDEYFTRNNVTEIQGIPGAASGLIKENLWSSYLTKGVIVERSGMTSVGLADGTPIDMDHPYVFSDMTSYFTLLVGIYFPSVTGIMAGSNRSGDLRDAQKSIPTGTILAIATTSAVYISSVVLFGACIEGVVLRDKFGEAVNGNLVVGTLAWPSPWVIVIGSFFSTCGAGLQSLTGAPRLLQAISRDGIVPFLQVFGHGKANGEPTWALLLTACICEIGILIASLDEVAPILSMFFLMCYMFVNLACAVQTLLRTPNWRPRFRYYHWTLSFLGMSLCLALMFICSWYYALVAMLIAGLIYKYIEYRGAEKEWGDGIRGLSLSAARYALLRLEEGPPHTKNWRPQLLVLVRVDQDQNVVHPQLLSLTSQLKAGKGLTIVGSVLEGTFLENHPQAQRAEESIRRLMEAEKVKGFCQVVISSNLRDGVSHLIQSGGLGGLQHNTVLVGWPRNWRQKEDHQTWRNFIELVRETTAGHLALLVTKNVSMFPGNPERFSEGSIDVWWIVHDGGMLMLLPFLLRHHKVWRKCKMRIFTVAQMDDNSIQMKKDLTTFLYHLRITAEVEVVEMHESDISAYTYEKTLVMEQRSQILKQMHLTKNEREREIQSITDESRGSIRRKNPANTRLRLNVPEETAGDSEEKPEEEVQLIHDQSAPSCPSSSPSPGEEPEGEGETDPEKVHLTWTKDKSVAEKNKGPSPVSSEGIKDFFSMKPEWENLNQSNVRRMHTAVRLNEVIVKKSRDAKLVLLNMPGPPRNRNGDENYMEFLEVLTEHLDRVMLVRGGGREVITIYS
INS promoter inh = TRM-6 insulin promoter activity inhibition | TRM-6 cells (human fetal islet line), insulin promoter-eGFP reporter, imaging; reporter expression induced with tamoxifen | inhibition, % at 2 µM | 130,000 compounds, 0.9% hits | AID 1273;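 active = inhibition above the mean plus 3 SD, with well images judged a real hit on visual review, cut at about 60% in these data, passing the limit was not always enough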
WT yeast gro inh = growth inhibition of WT yeast, mitochondrial fusion screen. mitochondrial fusion phenotypic screen, WT strain. inhibition, % at 10 µM. 190,000 compounds, 2.1% hits; in the data active = inhibition above about 58%; tested in S. cerevisiae
Ins promoter up = MIN6 insulin promoter up-regulation | MIN6 insulin promoter-GFP reporter, high-content imaging; active compounds read high | z-score at 5 µM | 190,000 compounds, 0.3% hits | AID 1625;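 active = z-score above 3 at 5 µM with at least 500 cells counted in the well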
Lmaj promast = reduces viability of Leishmania major promastigotes. resazurin fluorescence viability. inhibition, % at 10 µM. 200,000 compounds, 9% hits. AID 1063; in the data active = inhibition above about 50%;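 note: promastigotes grown with compound for 44 hours at 28 °C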
ROMK primary = modulates human ROMK potassium channel activity; P48048; B-score at 10 µM; 130,000 compounds, 2% hits; Tet-inducible ROMK, thallium flux fluorescence; actives lie on both sides;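 active = signal ratio slope over the read window, or its plate-corrected B-score, at least 3 SD from the plate mean, either direction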;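 note: B-score of the F/F0 ratio slope over 7 to 12 s after thallium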
A number is an active result; – = inactive; · = not tested or not shown. Most compounds without a hit are left out; they make up all but 12% or so of the library.

SMILES	KCC2 mod	INS promoter inh	WT yeast gro inh	Ins promoter up	Lmaj promast	ROMK primary
CCCCn1c2c(c(=N)c3c1CCC3)CCC2	·	–	–	–	100	·
CN(C)Cc1nc2ccccc2c(=O)n1Cc1nc(-c2cc3ccccc3o2)cs1	–	·	–	–	–	·
COc1cc(CNCCO)cc(Br)c1OCc1ccccc1	–	–	–	·	97	–
COc1cccc(-c2nc(-c3ccccc3)nc(N3CCN(C)CC3)c2C#N)c1	–	·	81	–	51	–
CCOC(=O)C1CCCN(c2c(NCCCN(C)Cc3ccccc3)c(=O)c2=O)C1 (stereo not drawn)	–	·	–	–	–	–
COc1ccc(C2c3c(oc4ccc(Cl)cc4c3=O)C(=O)N2CCN2CCOCC2)cc1 (stereo not drawn)	–	·	·	–	·	·
Fc1ccc(CNC(=S)Nc2ccc(OC(F)F)cc2)cc1	–	–	–	–	63	·
CCOC(=O)N(CC)OC(=O)Nc1ccc(Cl)cc1	·	–	–	·	–	–
CCOC(=O)N=Nc1c(O)n(C)c2ccccc12	–	·	–	–	–	–
COc1cc(/C=C/C(=O)N2CCCc3ccccc32)cc(OC)c1OC	–	–	–	–	50.2	·
COCCn1nnnc1C(c1cccc(C(F)(F)F)c1)N1CCOCC1 (stereo not drawn)	–	–	–	–	–	·
N/C(CCN1CCCCC1)=N/O	–	–	–	–	–	–
CCOC(=O)c1cc(-c2ccccc2)sc1NC(=O)CN1C(=O)NC(CC)(c2ccccc2)C1=O (stereo not drawn)	–	·	–	–	51	–
CCOC(=O)Cc1ccc2sc(-c3ccccc3)nc2c1	–	–	64	–	–	–
COc1ccc(NS(=O)(=O)c2cc(NC(=O)CNC(=O)c3cccc(OC)c3)ccc2C)cc1	–	–	–	–	61	–
CCOc1cccc(/C(O)=C2/C(=O)C(=O)N(CCOC)C2c2ccco2)c1 (stereo not drawn)	–	–	–	–	–	·
O=C(OCc1nc2ccccc2[n+]([O-])c1C(=O)c1ccccc1)c1cccnc1	–	·	·	–	·	–
O=C(NC1CCCCC1)C(c1cccs1)N(CCCN1CCOCC1)C(=O)c1ccc(-c2ccccc2)[nH]1 (stereo not drawn)	–	·	–	–	–	–
COc1cccc(/C=N/NC(=O)C(=O)N2CCCC2)c1O	–	·	–	–	53	–
CCN(CC)c1cc(C)c2cc(NC(=O)c3cccs3)ccc2n1	–	–	–	–	–	–
Nc1ncnc2oc(-c3ccco3)c(-c3ccco3)c12	·	–	–	–	52	·
Cc1ccc(NC(=O)CNC(=O)c2cccs2)cc1S(=O)(=O)Nc1ccc(Cl)cc1	–	–	–	–	57	–
O=C(O)Cc1c(C(=O)O)nnn1-c1ccc(Cl)cc1Cl	–	·	–	–	–	–
COC(=O)c1c(NC(C)=O)sc2c1CCCC2	–	–	–	–	–	·
C=C(C)COc1ccc2c(CC)cc(=O)oc2c1C	–	–	–	–	62	·
SMILES	KCC2 mod	INS promoter inh	WT yeast gro inh	Ins promoter up	Lmaj promast	ROMK primary
CCOc1cc(CNCCO)cc(Br)c1OCc1cccs1	·	·	–	–	100	–
Cc1nc(NC2=NCN(CCc3ccccc3)CN2)nc2c(C)cccc12	–	–	·	·	96	·
COc1cc(OC)nc(Oc2ccccc2C(=O)Oc2ccc(Cl)cc2)n1	–	–	68	·	–	·
Cn1cccc1/C=C(/C#N)C(N)=S	–	–	–	–	–	–
Nc1ccc(-c2nc3cc([N+](=O)[O-])ccc3o2)cc1	–	·	·	–	·	·
O=[N+]([O-])c1ccc2nc(-c3ccncc3)[nH]c2c1	–	·	·	–	·	·
Cc1ccc(NC(=O)CSc2ncccc2C(=O)Oc2cccc([N+](=O)[O-])c2)cc1Cl	–	–	–	–	70	–
CCN(CC(=O)Nc1ccc2c(c1)OCCO2)Cc1cc(=O)oc2c(C)c(C)ccc12	–	·	–	–	81	·
Cc1csc(NC(=O)c2nc(-c3ccccc3)n(-c3ccccc3)n2)n1	–	·	–	–	–	–
O=C1c2cnc3nc(SCc4cccc(Cl)c4)nn3c2CC2c3ccccc3CCN12 (stereo not drawn)	·	·	–	–	56	·
c1ccc(-n2ncc3c(NCc4cccnc4)ncnc32)cc1	–	–	–	–	61.3	·
COC(=O)c1c(NC(=S)Nc2ccc(F)cc2[N+](=O)[O-])sc2c1CCCCC2	20.2	·	–	–	–	·
